Shown are actives, neighbours in structure and some others; about 4.1% of the full set was active somewhere.
FAS TE block – FAS thioesterase (human) inhibition. inhibition, % at 15 µM. AID 602261. 360,000 compounds, 0.67% hits. recombinant FAS-TE, OMFH fluorogenic substrate, fluorescence endpoint;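 active = compounds whose normalised, plate-corrected inhibition of enzyme fluorescence in the single-dose primary screen is 50% or more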
MPTP inh – blocks calcium-induced mitochondrial swelling; isolated mouse mitochondria, Ca2+ swelling absorbance, 30 min; 360,000 compounds, 1.4% hits; inhibition, % at 10 µM;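 active = inhibition of 50% or more, scaled per plate between neutral and stimulator controls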
MIN6 prolif – induces beta-cell replication in MIN6 cells | proliferation, % at 10 µM | 330,000 compounds, 0.29% hits | AID 2380 | MIN6 cells proliferation, ATPlite luminescence, 48 h; cells starved in 0.2% serum; 100% = growth in 10% serum;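 active = compounds whose signal lies at least 3.5 SD above the mean of all wells on their plate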
p-CIP stab down – p/CIP protein destabilization; F442A p/CIP-EGFP cells, EGFP fluorescence, 16 h; Q05BA5; 290,000 compounds, 0.01% hits; AID 1984; decrease of EGFP signal, % at 10 µM;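 active = EGFP signal decrease of at least 30% at 10 µM or well 3 SD below plate mean, unless failing retest; inactive = the rest, including hits failing retest or dose response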
Target sequence (Q05BA5 1-1403): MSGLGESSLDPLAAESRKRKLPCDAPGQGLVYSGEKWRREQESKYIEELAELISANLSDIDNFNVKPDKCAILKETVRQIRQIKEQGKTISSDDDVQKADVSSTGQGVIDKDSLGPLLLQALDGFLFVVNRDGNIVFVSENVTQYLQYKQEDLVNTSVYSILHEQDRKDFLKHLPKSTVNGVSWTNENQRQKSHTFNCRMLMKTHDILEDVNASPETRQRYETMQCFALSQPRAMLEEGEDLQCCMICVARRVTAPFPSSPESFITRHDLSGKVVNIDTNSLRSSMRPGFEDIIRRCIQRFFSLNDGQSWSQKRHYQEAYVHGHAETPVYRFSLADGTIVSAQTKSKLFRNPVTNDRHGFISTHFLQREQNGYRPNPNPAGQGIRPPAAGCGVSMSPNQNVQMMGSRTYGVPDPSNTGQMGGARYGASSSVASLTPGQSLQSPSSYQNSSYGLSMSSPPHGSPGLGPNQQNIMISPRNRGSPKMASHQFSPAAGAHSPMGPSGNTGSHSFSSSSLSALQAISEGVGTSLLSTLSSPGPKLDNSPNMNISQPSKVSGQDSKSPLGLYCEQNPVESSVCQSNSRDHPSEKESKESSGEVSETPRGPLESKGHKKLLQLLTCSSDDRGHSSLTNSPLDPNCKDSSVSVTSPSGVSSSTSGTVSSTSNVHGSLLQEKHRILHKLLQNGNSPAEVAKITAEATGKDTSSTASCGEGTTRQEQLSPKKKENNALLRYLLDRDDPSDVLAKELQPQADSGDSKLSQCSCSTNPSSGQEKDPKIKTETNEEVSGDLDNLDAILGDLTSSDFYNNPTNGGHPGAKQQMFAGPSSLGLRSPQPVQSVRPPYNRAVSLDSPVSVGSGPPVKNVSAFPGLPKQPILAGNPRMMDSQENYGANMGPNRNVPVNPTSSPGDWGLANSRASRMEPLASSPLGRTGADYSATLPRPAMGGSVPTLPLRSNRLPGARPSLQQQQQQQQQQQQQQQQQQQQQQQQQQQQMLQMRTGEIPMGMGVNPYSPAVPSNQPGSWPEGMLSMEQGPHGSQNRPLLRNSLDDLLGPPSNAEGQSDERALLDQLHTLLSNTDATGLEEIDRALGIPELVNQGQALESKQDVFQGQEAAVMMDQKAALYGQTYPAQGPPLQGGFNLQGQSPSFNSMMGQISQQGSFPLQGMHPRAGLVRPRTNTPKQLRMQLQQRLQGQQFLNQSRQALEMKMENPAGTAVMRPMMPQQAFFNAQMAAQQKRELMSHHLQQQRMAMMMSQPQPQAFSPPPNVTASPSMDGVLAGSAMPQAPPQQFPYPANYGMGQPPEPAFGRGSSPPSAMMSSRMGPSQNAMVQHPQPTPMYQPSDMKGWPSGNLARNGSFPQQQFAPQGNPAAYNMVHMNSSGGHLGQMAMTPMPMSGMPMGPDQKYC
GRIN3A LBD mod – modulates the human NR3A ligand-binding domain; AID 1259313; NR3A LBD differential scanning fluorimetry, Tm shift; 0% = protein alone, 100% = glycine-bound protein; 340,000 compounds, 2.5% hits; Tm shift relative to glycine control, % at 25 µM;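 active = melting temperature shift of at least 10% of the positive control shift, at one fixed dose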
Each line names hits and unclear results; the compound was inactive in the other large screens.

O=C(c1ccc(COc2ccc3ccccc3c2)o1)N1N=C(C(F)F)CC1(O)C(F)F (stereo not given)	GRIN3A LBD mod 20
COC(=O)[C@@]12C[C@@H](CC(=O)NCC34CC5CC(CC(C5)C3)C4)C(=O)N(Cc3ccco3)C1=CCC(C)(C)C2	none (no result: FAS TE block, MIN6 prolif, p-CIP stab down, GRIN3A LBD mod)
O=C(COc1cccc([N+](=O)[O-])c1)NN1C(=O)c2ccccc2C1=O	GRIN3A LBD mod 546
Cc1nnc(N/N=C/c2c[nH]c3ccccc23)[nH]c1=O	GRIN3A LBD mod 25.0
COc1ccc(C)cc1Nc1n[n+](-c2ccccc2)c(-c2ccc(SC)cc2)s1	GRIN3A LBD mod 27
Cc1ccnc(NC(=O)C2CC(=O)N(Cc3ccccc3)C2)c1 (stereo not given)	none (no result: p-CIP stab down)
N#Cc1cc(-c2ccccc2)nc(N2CCNCC2)n1	GRIN3A LBD mod 11
CCOc1ccc(-c2[nH]ncc2-c2ccc(Cl)cc2)c(O)c1	GRIN3A LBD mod 22
COc1ccc(OC)c(/C=C2\S/C(=N/NC(=O)c3ccc4ccccc4c3)NC2=O)c1	GRIN3A LBD mod 17.1 (no result: MIN6 prolif)
C[C@@H]1CN(S(=O)(=O)C(C)(C)C)[C@H](CCO)/C1=C\c1ccccc1	none (no result: MIN6 prolif, p-CIP stab down)
CCOC(=O)C1=C(CC)Nc2ccccc2N=C1NC(=O)c1cc(C)on1	none (no result: p-CIP stab down)
Cc1ccc2nc(-c3sc4nc(C)ccc4c3N)[nH]c2c1	GRIN3A LBD mod 25
Cc1c(C(=O)Nc2ccc(F)c(F)c2)oc2ccc(S(=O)(=O)N3CCCCC3)cc12	GRIN3A LBD mod 31.4
COc1cc(N=c2ssnc2Cl)c(OC)cc1Cl	GRIN3A LBD mod 19
CC(C)(C)c1ccc(C(=O)N2CCOC23CCCCC3)cc1	none (no result: MIN6 prolif, p-CIP stab down, GRIN3A LBD mod)
Cc1ccc(N(C)S(=O)(=O)c2c[nH]c3ccc([N+](=O)[O-])cc23)cc1	GRIN3A LBD mod 117.0
COc1ccc(-c2oc3c(c2C#CC(C)(C)O)C(OC)CCC3)cc1 (stereo not given)	none (no result: MIN6 prolif, p-CIP stab down, GRIN3A LBD mod)
COc1ccc(CCNC(=O)CN(CCc2ccccc2)S(C)(=O)=O)cc1OC	none
COc1ccc(-c2nc(SCC(=O)Nc3c(F)cccc3F)n[nH]2)cc1	none (no result: p-CIP stab down)
NC(=O)C1(Nc2ccc(C(=O)O)cc2)CCCC1	none (no result: MIN6 prolif, p-CIP stab down)
CCCNC(=O)C1(C)CCCN(C(=O)COc2ccc(Cl)cc2Cl)C1 (stereo not given)	none (no result: MIN6 prolif, p-CIP stab down, GRIN3A LBD mod)
O=C(O)CCSc1nc2ccc(Br)cc2[nH]1	GRIN3A LBD mod 12.5
CCCCNc1c(-c2ccc(OC)c(Sc3ccc(OC)cc3)c2)nc2cnccn12	none (no result: p-CIP stab down)
Nc1nc2ccccc2n1C(=O)c1ccco1	GRIN3A LBD mod 16 (no result: MIN6 prolif)
O=C(CCCOc1ccc(Cl)cc1Cl)N/N=C/c1ccccc1	none
C[C@H](NC(=O)c1ccccc1)C(=O)N1CCN(c2ccccc2)CC1	none
O=C(Nc1ccc(Oc2cccnc2)cc1)c1cccc([N+](=O)[O-])c1	FAS TE block 57
COc1ccc(NC(=O)Nc2ccc3nonc3c2)cc1	GRIN3A LBD mod 18.7
O=C(NCc1ccccc1)c1cc(C2COCCN2C(=O)C/C=C/c2ccccc2)on1 (stereo not given)	none (no result: MIN6 prolif, p-CIP stab down, GRIN3A LBD mod)
CC1(C(=O)NC2CCN(Cc3ccccc3)CC2)CCN1Cc1ccc2ccccc2c1 (stereo not given)	none (no result: MIN6 prolif, p-CIP stab down, GRIN3A LBD mod)
Cc1ccc(S(=O)(=O)Nc2ccc(NC(=O)c3c(F)c(F)c(F)c(F)c3F)cc2)cc1	GRIN3A LBD mod 15
O=C(Nc1cccc(O)c1)c1c(O)c2ccccc2[nH]c1=O	GRIN3A LBD mod 44
O=C(NCc1ccccn1)c1ccccc1OCc1ccc(Cl)cc1Cl	none (no result: p-CIP stab down)
Cc1ccc(N=Nc2c(O)ccc3n[nH]nc23)cc1	GRIN3A LBD mod 13 (no result: MIN6 prolif)
COc1ccc([C@@H]2[C@@H]3C(=O)N(C(C)(C)C)C(=O)[C@@H]3[C@]3(C)C(=O)N(c4ccc(C)cc4)C(=O)N23)cc1	none
COc1ccc(Cl)cc1NC(=S)NCCc1c[nH]c2ccccc12	GRIN3A LBD mod 29
Cc1c(N(C)C(=O)C23CC4CC(CC(C4)C2)C3)c(=O)n(-c2ccccc2)n1C	GRIN3A LBD mod 11
CCOC(=O)c1sc(NC(=O)CSc2nc3cccnc3n2C)nc1C	none
Cc1ccc(NC(=O)c2cccc(C(=O)Nc3ccc(C)cc3C(=O)O)c2)c(C(=O)O)c1	GRIN3A LBD mod 24.6
S=C(NCc1ccccc1Cl)Nc1ccccc1Cl	none
O=C(CN1CCN(Cc2ccc(Cl)cc2)C1=O)NCCCN1CCOCC1	none
Cc1c(NC(=O)OC(C)C)sc(=S)n1C	none
CC(C)(C)c1ccc(OCC(=O)N2CCN(C=O)CC2)cc1	GRIN3A LBD mod 18
CCOc1ccc(C(=O)OCC(=O)NCCNC(=O)COC(=O)c2ccc(OCC)cc2)cc1	GRIN3A LBD mod 14
CN1CCN(S(=O)(=O)NC[C@H]2O[C@@H](n3cnc4c(N)ncnc43)[C@H](O)[C@@H]2O)CC1	none (no result: MIN6 prolif, p-CIP stab down)
Nc1c(Cl)c(Cl)nc(C(=O)OCC(=O)NC2CCCCC2)c1Cl	none
CC(=O)NCCNC(=O)c1ccc(Sc2ccccc2)c([N+](=O)[O-])c1	none
CCc1nnc(NC(=O)c2ccc(-c3ccc(Cl)cc3)o2)s1	GRIN3A LBD mod 14.6
N#Cc1nc(Nc2cccc(Cl)c2)c2ncn(C3CCCC3)c2n1	GRIN3A LBD mod 11.4 (no result: p-CIP stab down)
COC(=O)c1ccc(NC(=O)Nc2ccc(OC)cc2)cc1	GRIN3A LBD mod 10.3
COc1ccc(NC(=O)NN2CCN(C)CC2)cc1OC	none
N#CC(C#N)=C1C=C2C=C(N3CCCCC3)CCC2CC1 (stereo not given)	GRIN3A LBD mod 21 (no result: FAS TE block, MPTP inh, MIN6 prolif)
COc1ccc(/C=C/C(=O)c2c(C)nc3ccccn23)cc1	none
Cc1c(-n2c(O)c(C3=c4ccccc4=NC3=O)sc2=S)c(=O)n(-c2ccccc2)n1C	none
C/C(=N\NS(=O)(=O)c1ccc(C)c([N+](=O)[O-])c1)c1cc2ccccc2o1	none
Cc1ncc(CO)c(/C=N/Nc2ccc(C(F)(F)F)cn2)c1O	GRIN3A LBD mod 27
COC(=O)c1sc(NC(=O)c2oc3ccccc3c2C)nc1C	none
Cc1occc1C(=O)N/N=C/c1c[nH]c2ccccc12	GRIN3A LBD mod 12.7
O=C(N/N=C/c1c[nH]c2ccccc12)c1cc(Cl)ccc1O	GRIN3A LBD mod 35.5
CC(C)Sc1nsc2nc(=O)c(/C=C3\C=Nc4ccccc43)c(N)n12	GRIN3A LBD mod 25
O=C(CN1C(=O)NC(Cc2c[nH]c3ccccc23)C1=O)Nc1ccc(Br)cc1F (stereo not given)	GRIN3A LBD mod 12 (no result: p-CIP stab down)
Cc1cc2oc(=O)cc(CN(C)Cc3ccccc3Cl)c2cc1C	none
Fc1ccccc1CSc1nc2ccccc2[nH]1	none
CN(C)/C(=N\S(=O)(=O)c1ccc(Br)cc1)c1ccccc1	none
O=C(NC1CCCC1)C(c1ccc(F)cc1)N(Cc1ccc(F)cc1)C(=O)c1ccn[nH]1 (stereo not given)	GRIN3A LBD mod 17.3
Cc1ccc(/C=C(\C#N)c2nc3ccccc3[nH]2)s1	GRIN3A LBD mod 18.8
CC(C(=O)OCC(=O)Nc1ccccc1OC(F)F)N1C(=O)C2CC=CCC2C1=O (stereo not given)	none (no result: MIN6 prolif, p-CIP stab down, GRIN3A LBD mod)
COC(=O)c1c(NC(=O)CSc2ncnc3ccccc23)sc(C)c1C	none (no result: p-CIP stab down)
CCc1nc2c(OCCC3CCCCC3)cccn2c1N(C=O)Cc1ccccc1	none (no result: MIN6 prolif, p-CIP stab down, GRIN3A LBD mod)
